Results reported in PubChem BioAssay.
A number with no mark means an inactive call. How the calls were made is not given here.

Biological target: Pantothenate synthetase (Mycobacterium tuberculosis (strain ATCC 25618 / H37Rv)) (UniProt P9WIL5)
Assay: Recombinant Mtb pantothenate synthetase (PanC) inhibitors, coupled enzyme, confirmatory (AID 375);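 further: 0% = full reaction with vehicle and 100% = no enzyme background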
Settings: coupled enzyme assay; at 10 µM, active compounds read high

Chain of Pantothenate synthetase (Mycobacterium tuberculosis (strain ATCC 25618 / H37Rv)) (P9WIL5 whole entry, looked up): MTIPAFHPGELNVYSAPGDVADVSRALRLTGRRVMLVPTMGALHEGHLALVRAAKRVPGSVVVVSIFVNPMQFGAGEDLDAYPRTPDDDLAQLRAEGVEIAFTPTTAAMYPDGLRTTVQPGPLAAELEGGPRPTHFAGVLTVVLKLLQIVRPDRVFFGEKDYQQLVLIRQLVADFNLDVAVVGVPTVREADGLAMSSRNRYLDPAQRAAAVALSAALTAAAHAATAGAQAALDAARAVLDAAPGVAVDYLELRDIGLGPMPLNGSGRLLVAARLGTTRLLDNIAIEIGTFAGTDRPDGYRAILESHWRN

Row | Compound | inhibition
1 | COc1ccccc1Nc1nc(N)nc(CN2CCN(c3ccccc3F)CC2)n1 | 0%
2 | O=C(O)c1ccc2noc(-c3ccccc3)c2c1 | 0%
3 | COc1ccc(CC(NC(C)=O)C(=O)N2CCN(C(=O)N(C(C)C)C(C)C)CC2)cc1 (configuration not stated) | 0%
4 | CCCCOc1ccc(OCCCN2CCOCC2)cc1 | 2%
5 | CCn1cnc2cc(NCc3cccc(OC)c3O)ccc21 | 12%
6 | CCn1cc(C(=O)NCCCOC)c(=O)c2cc(S(=O)(=O)N(C)C)ccc21 | 0%
7 | C/C=C(/C(=C/C)c1ccc(O)cc1)c1ccc(O)cc1 | 0%
8 | CCCn1c(SCC(=O)N2CCc3ccccc3C2)nc2c1c(=O)n(C)c(=O)n2C | 1%
9 | COc1ccc(Cc2nc(-c3ccc(NC(=O)c4cccnc4)cc3)no2)cc1 | 0%
10 | CCOC(=O)N1CCN(S(=O)(=O)c2ccc(F)c(C(=O)Nc3cc(C)cc(C)c3)c2)CC1 | 7%
11 | O=C(NCC1COc2ccccc2O1)c1ccccc1 (configuration not stated) | 2%
12 | Cc1cc(C(F)F)n2ncc(C(=O)NC3CCCCCC3)c2n1 | 0%
13 | CC(=O)c1cccc(NC(=O)NCc2ccccn2)c1 | 2%
14 | CC(NC(=O)c1cn(C)c2ccc(S(=O)(=O)N3CCCC3)cc2c1=O)c1ccc2c(c1)OCCO2 (configuration not stated) | 0%
15 | CCn1ncc(C2=NOC(C(=O)NCc3ccccc3)C2)c1C (configuration not stated) | 6%
16 | CC1CCN(c2nc3c(c(=O)n(C)c(=O)n3C)n2Cc2ccccc2)CC1 | 0%
17 | O=C(C1CCCCC1)N1CCC(c2nc3c(nnn3Cc3ccccc3Cl)c(=O)[nH]2)CC1 | 4%
